In the library only some 1.3% were active in any assay of this set; here they are far more common.
MCL1 BIM primary – disrupts human MCL1 binding to BIM-BH3 peptide | Q07820 | GST-MCL1 / FITC-Bim-BH3 fluorescence polarization | inhibition, % at 10.9 µM | 320,000 tested, 0.68% active;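 active = inhibition above the mean inhibition of all tested compounds plus 3 SD, set per campaign, cut at about 40% in these data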;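 note: 0% = DMSO wells and 100% = unlabeled Bim-BH3 peptide control; higher means more loss of mP so more displacement of Bim peptide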
Target sequence (Q07820 whole entry, looked up): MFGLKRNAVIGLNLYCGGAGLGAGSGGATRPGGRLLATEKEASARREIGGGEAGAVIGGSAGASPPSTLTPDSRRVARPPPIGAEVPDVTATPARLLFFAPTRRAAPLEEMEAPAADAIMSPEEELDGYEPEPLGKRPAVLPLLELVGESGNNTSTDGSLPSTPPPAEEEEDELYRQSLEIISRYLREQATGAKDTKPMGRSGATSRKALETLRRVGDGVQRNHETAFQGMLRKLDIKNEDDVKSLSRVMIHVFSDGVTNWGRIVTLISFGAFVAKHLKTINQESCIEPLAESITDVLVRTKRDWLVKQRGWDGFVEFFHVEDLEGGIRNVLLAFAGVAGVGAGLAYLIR
C-LANA FP – KSHV C-LANA DNA binding inhibition | MBP-C-LANA/FAM-LBS DNA binding, fluorescence polarization | inhibition, % at 9 µM | 340,000 tested, 0.078% active | AID 504423;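 active = highest replicate inhibition at or above 60% at 9 µM, even if other replicates fall short; inactive = all replicates below 60% inhibition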;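 note: 0% = neutral control wells and 100% = 4 µM acridine orange control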
eLon inh – inhibits E. coli Lon protease; P0A9M0; purified E. coli Lon protease, fluorescence polarization; inhibition, % at 7.94 µM; 360,000 tested, 0.42% active; AID 602123; in the data active = inhibition above about 13%, passing the limit was not always enough;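 note: 0% = enzyme with probe and DMSO and 100% = no enzyme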
GLD-1 TGE inh – GLD-1-TGE RNA interaction inhibition (C. elegans) | Q17339 | purified GLD-1 + fluorescein TGE RNA, fluorescence polarization | inhibition, % at 5.96 µM | 320,000 tested, 0.44% active | AID 2280;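 active = percent inhibition above a per-plate cutoff, the plate mean of test compounds plus 3 SD, cut at about 30% in these data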;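 note: 0% = DMSO wells with GLD-1 and probe and 100% = wells lacking GLD-1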
Bcl-xL primary – Bcl-xL (human) inhibition | 320,000 tested, 0.7% active | AID 2129 | inhibition, % at 10.9 µM | GST-Bcl-xL / FITC-Bim BH3 peptide fluorescence polarization | Q07817;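 active = inhibition above the mean of all tested compounds plus 3 SD, cutoff set per campaign, cut at about 30% in these data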;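 note: 0% = DMSO wells and 100% = unlabeled Bim-BH3 peptide competitor; inhibitors lower millipolarization by displacing the labeled peptide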
Target sequence (Q07817 whole entry, looked up): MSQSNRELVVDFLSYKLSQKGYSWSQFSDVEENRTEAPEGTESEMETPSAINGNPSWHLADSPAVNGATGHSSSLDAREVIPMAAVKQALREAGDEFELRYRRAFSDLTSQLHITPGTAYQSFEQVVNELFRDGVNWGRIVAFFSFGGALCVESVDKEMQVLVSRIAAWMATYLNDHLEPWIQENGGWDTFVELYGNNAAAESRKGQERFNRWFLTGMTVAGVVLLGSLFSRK
Keap1-Nrf2 PPI – Keap1-Nrf2 (human) interaction inhibition | Q14145 | Keap1 Kelch-Nrf2 peptide fluorescence polarization, 1536-well | inhibition, % at 9.4 µM | 340,000 tested, 0.15% active | AID 504523; in the data active = inhibition above about 12%;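 note: human Keap1 Kelch domain with fluorescein labeled Nrf2 9mer peptide probe; 0% = neutral control wells and 100% = peptide positive control; higher means more block of Keap1 binding to Nrf2 peptide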
eLon confirm – confirmation of E. coli Lon protease inhibitors. purified E. coli Lon, fluorescence polarization. AID 602230. 1,400 tested, 31% active. shares compounds with eLon inh. inhibition, % at 7.94 µM; in the data active = inhibition above about 16%;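 note: 0% = enzyme with probe and DMSO and 100% = no enzyme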
The depositor's hits bear a star; / = no result shown; + = active, no number.

SMILES	MCL1 BIM primary	C-LANA FP	eLon inh	GLD-1 TGE inh	Bcl-xL primary	Keap1-Nrf2 PPI	eLon confirm
CC(C)NC(=O)NC(=O)COC(=O)c1cc(S(=O)(=O)N2CCCCC2)ccc1N1CCOCC1	-17.9	0.3	15.3	5.7	-5.1	-1.8	/
CCn1nc(C(C)C)cc1C(=O)N1CCCC(CO)(Cc2ccc(F)cc2F)C1 (stereo unspecified)	-4.9	0.1	-7.3	1.3	-0.5	-3.7	/
O=C(Nc1ccccc1)c1nn(-c2cccc(C(F)(F)F)c2)ccc1=O	5.5	-0.6	-6.0	-0.1	6.8	-2.8	/
CC(=O)Nc1cc(-c2cccnc2)cn2c(-c3ccc(F)cc3)cnc12	/	/	-6.3	/	/	/	/
Nc1cc2c(cc1[N+](=O)[O-])OCCO2	0.7	-0.1	-2.3	-4.9	-3.9	-1.1	/
O=C(CNC(=O)c1ccc(Br)o1)NNC(=O)c1ccccc1	/	0.2	96.0*	/	/	-6.2	4.0
COc1cc(/C=C2\SC(=S)N(NC(=O)c3cccnc3)C2=O)ccc1O	-12.6	-12.1	-59.7	-36.7	-6.7	-20.1	/
O=C1C(=O)c2ccccc2C(O)=C1CCCCl	1.3	4.3	77.2*	1.4	5.4	1.3	4.7
COc1cccc(CNC(=O)c2ccc(S(=O)(=O)N3CCOCC3)cc2)c1	/	-0.6	5.0	/	/	0.5	/
CNC(=O)/C=C1\NC(C)(C)Cc2ccccc21	-3.2	0.3	-0.9	-4.3	1.4	-7.0	/
O=C(CNc1cccc(S(=O)(=O)N2CCCC2)c1)Nc1ccc(C(F)(F)F)cc1	1.6	1.3	6.5	-4.7	3.8	2.0	/
CCCc1ccc2oc(C(=O)NCCc3cnn(C)c3)c(C)c2c1	3.1	0.9	19.3*	7.2	3.8	-3.7	-3.5
CN(C)C(=O)c1cccc(-c2cnc3c(NC=O)cc(-c4ccccc4N(C)C)cn23)c1	/	/	+	/	/	/	123.5*
C[C@@]12CCC3[C@@](CCC4[C@@]3(C)CCC[C@@]4(C)C(=O)NC3CCCCC3)(CC1=O)C2 (stereo partly specified)	-1.8	-0.5	3.0	5.1	3.6	0.2	/
NC(Cc1ccc(F)cc1)c1csc(Nc2ccc(C(F)(F)F)cn2)n1 (stereo unspecified)	/	/	2.8	/	/	/	/
CCOC(=O)N1CCN(C(=O)C(=O)c2cn(CC(=O)N3CCCCCC3)c3ccccc23)CC1	6.2	0.9	19.9*	8.4	4.0	0.9	1.8
ON(CCc1ccccn1)Cc1ccccc1	/	3.1	1.1	/	/	2.1	/
CCN(CC)c1ccc(NC(=O)Nc2ccc(C(C)=O)cc2)cc1	5.2	-2.6	-0.6	-3.9	16.5	-3.9	/
CCOC(=O)C(C)Sc1nnc(Cc2cc(=O)[nH]c(=O)[nH]2)n1-c1ccc(Cl)cc1 (stereo unspecified)	11.9	24.3	23.9*	24.3	18.4	8.2	7.9
COCCN(C(=O)c1cccc(OC)c1)c1nnc(-c2ccncc2)s1	0.6	-1.3	4.7	0.5	-0.2	0.2	/
O=C(COC(=O)Cc1ccc(Cl)cc1)NC1CCCC1	11.0	-2.0	49.8*	-0.2	5.2	0.6	-11.4
Cc1cc2cc(CNC(=O)c3cccc([N+](=O)[O-])c3)ccc2n1C	5.5	-0.4	7.5	10.1	5.5	-0.6	/
CC(C)CC#Cc1ccc2c(c1)O[C@H](CN(C)C(=O)Nc1ccccc1)[C@@H](C)CN([C@H](C)CO)S2(=O)=O	/	/	-8.0	/	/	/	/
COC(=O)c1cn(CC(=O)Nc2ccc(OC)cc2)c2ccccc12	-1.2	-1.8	7.0	3.6	4.7	-3.7	/
Cc1nn(C)c(=O)n1-c1ccccc1	-8.4	1.2	-0.9	-5.0	4.0	1.2	/
SMILES	MCL1 BIM primary	C-LANA FP	eLon inh	GLD-1 TGE inh	Bcl-xL primary	Keap1-Nrf2 PPI	eLon confirm
CCN(CC)S(=O)(=O)c1ccc2c(c1)nc(CCC(=O)Nc1ccc3c(c1)OCO3)n2CC	8.4	0.7	-2.6	1.8	0.8	0.0	/
O=C(c1cnccn1)N1CCN(S(=O)(=O)c2ccc3ccccc3c2)CC1	-11.1	-1.0	20.1*	-5.0	-6.9	-5.9	1.2
CC(Nc1cccc2ccccc12)C(=O)N/N=C/c1ccc([N+](=O)[O-])cc1 (stereo unspecified)	11.4	1.8	-3.4	5.5	-0.2	-5.0	/
CCOC(=O)N(C)OC(=O)Nc1ccc(Cl)c(Cl)c1	12.1	1.6	18.8*	3.0	7.6	-28.3	24.6*
O=C1c2ccc3c4c(ccc(c24)C(=O)N1CCCCO)C(=O)N(CCCCO)C3=O	/	-1.9	49.8*	/	/	3.4	50.5*
CC1(OC(=O)c2ccco2)C(=O)C=C2C=C(c3ccc(C#N)cc3)OC=C2C1=O (stereo unspecified)	19.4	/	/	13.1	12.1	/	/
Cc1nc(CC(=O)N2CCN(c3cccc(C)c3C)CC2)cs1	16.4	1.7	23.7*	6.6	15.1	1.3	1.6
CC(=O)OCCNc1cc(N2CCN(C)CC2)c2noc3c2c1C(=O)c1ccccc1-3	/	-7.8	-2.9	/	/	-72.4	/
O=C(NC(=S)Nc1ccc2c(c1)OCCO2)c1ccccc1F	2.8	0.0	36.5*	-1.5	5.8	-1.6	-2.6
N#C/C(=C/c1ccc2c(c1)OCO2)C(=O)Nc1ccc(O)cc1	2.1	5.3	-1.4	3.4	11.2	-3.6	/
Cc1ccc(C(C)C)cc1OCCCCN1CCCC1	-15.8	-3.3	-2.2	1.9	0.5	-4.1	/
C=CCN(C(=O)COc1ccccc1)c1nnc(-c2ccncc2)s1	5.2	-1.4	18.3*	5.5	7.3	5.1	-8.3
O=C(Cn1cnc2ccccc2c1=O)NCCCN1CCCC1=O	-0.4	2.8	3.2	-1.4	-1.8	-6.3	/
CC(C(=O)N1CCCc2c1c(=O)oc1ccc(O)cc21)N1CCc2ccccc2C1 (stereo unspecified)	-3.2	-1.4	16.2*	-6.0	5.0	0.9	+
O=[N+]([O-])c1cc(C(F)(F)F)ccc1NC1CCN(Cc2ccccc2)C1 (stereo unspecified)	-1.7	0.4	-2.0	5.4	-0.7	-2.4	/
CN(C(=O)COC(=O)c1cc2c(s1)CCCCC2)c1ccccc1	-0.3	-2.5	29.6*	1.1	-0.9	-1.6	2.3
O=C(c1ccco1)N(CC1CCCO1)c1nc(-c2ccccc2)cs1 (stereo unspecified)	2.4	-2.7	0.2	9.3	5.8	0.3	/
O=Cc1c(N2CCN(c3ccccc3)CC2)nc2ccccn2c1=O	-1.5	1.5	-0.9	-2.4	8.1	-8.1	/
Cc1c(C(=O)NCc2ccc3c(c2)cc(C)n3C)cccc1[N+](=O)[O-]	4.5	0.2	31.1*	6.1	9.1	-3.5	3.9
CC(NC(=O)NC(=O)c1ccc(F)cc1)C1CC1 (stereo unspecified)	/	0.2	26.5*	1.9	/	-1.4	-3.6
COc1ccc(S(=O)(=O)N2CCN(C(=O)CNC(=O)c3ccc4c(c3)OCO4)CC2)cc1	-3.9	0.3	53.1*	-3.2	0.7	1.2	-6.6
CCC(C)[C@H](NC(=O)N1CCCCC1)C(=O)OC (stereo partly specified)	6.5	0.4	-0.7	4.7	1.6	1.6	/
